According to PubChem BioAssay (NCATS):
Results filed as inconclusive are left out. Activity calls are given as the source filed them. The call rests on the fitted dose curve.

molecular target: Retinoic acid receptor RXR-alpha (Homo sapiens) (UniProt P19793); experiment: qHTS assay for small molecule agonists of retinoid X receptor alpha signaling (AID 588544); conditions: HEK293T RXRa-UAS-bla, beta-lactamase reporter, 18 h; series mostly up to 76.7 µM; activation: at the top concentration;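 further: 0% = DMSO basal wells and 100% = reference agonist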
Sequence (P19793 whole entry, looked up): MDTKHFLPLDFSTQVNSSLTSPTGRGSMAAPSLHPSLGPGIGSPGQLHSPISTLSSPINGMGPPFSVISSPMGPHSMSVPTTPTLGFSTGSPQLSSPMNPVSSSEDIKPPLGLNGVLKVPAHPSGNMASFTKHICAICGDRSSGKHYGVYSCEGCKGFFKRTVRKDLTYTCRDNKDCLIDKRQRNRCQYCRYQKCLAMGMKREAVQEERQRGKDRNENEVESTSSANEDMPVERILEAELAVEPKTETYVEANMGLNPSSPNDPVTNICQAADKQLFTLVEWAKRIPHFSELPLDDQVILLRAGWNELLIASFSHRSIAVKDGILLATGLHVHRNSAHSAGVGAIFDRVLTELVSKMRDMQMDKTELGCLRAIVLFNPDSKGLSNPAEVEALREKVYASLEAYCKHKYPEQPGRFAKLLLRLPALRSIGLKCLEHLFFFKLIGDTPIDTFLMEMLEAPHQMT

Structure (SMILES)	activation
CC(=O)O[C@H]1C(=O)[C@@]2(C)[C@H]([C@H](OC(=O)c3ccccc3)[C@]3(O)C[C@H](OC(=O)[C@H](O)[C@@H](NC(=O)c4ccccc4)c4ccccc4)C(C)=C1C3(C)C)[C@]1(OC(C)=O)CO[C@@H]1C[C@@H]2O	-15.5% (inactive)
CC(=O)O[C@@H]1CC(C)=C2[C@H]1[C@H](C)CC[C@H]2/C=C(\C)C(=O)O	0.138% (inactive)
Cc1ccc(N)cc1O	-2.44% (inactive)
Nc1ccccc1N	-12.6% (inactive)

molecular target: Thyroid hormone receptor beta (Homo sapiens) (UniProt P10828); experiment: qHTS assay for small molecule agonists of thyroid hormone receptor beta signaling (AID 588545); conditions: TR-UAS-bla GripTite HEK 293, beta-lactamase ratio, agonist mode, 18 h, percent of T3 response, DMSO as zero; series mostly up to 76.7 µM; activation: at the top concentration;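 further: 0% = DMSO only and 100% = 10 nM T3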
Sequence (P10828 whole entry, looked up): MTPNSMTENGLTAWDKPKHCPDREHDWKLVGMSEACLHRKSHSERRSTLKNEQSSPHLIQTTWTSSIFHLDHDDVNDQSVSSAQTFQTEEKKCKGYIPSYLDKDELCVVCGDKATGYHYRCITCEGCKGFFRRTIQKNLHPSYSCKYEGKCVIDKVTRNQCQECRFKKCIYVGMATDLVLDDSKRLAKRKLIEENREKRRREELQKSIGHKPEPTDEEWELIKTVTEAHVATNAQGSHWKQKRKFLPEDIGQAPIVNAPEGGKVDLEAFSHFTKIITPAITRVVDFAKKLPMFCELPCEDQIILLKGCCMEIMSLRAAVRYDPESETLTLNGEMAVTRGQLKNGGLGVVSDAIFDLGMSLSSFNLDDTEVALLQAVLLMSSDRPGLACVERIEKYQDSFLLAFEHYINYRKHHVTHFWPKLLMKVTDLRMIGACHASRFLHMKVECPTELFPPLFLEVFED
Procedure, shortened: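 Compounds were tested as agonists in TR-UAS-bla-GripTite HEK 293 cells. After 18 hrs at 37 C, CCF4 substrate was added and fluorescence read after 2 hrs at room temperature.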

Structure (SMILES)	activation
CC(=O)O[C@H]1C(=O)[C@@]2(C)[C@H]([C@H](OC(=O)c3ccccc3)[C@]3(O)C[C@H](OC(=O)[C@H](O)[C@@H](NC(=O)c4ccccc4)c4ccccc4)C(C)=C1C3(C)C)[C@]1(OC(C)=O)CO[C@@H]1C[C@@H]2O	5.13% (inactive)
CC(=O)O[C@@H]1CC(C)=C2[C@H]1[C@H](C)CC[C@H]2/C=C(\C)C(=O)O	-26.2% (inactive)
Cc1ccc(N)cc1O	-6.39% (inactive)
Nc1ccccc1N	-12.5% (inactive)
